Measured values published in PubChem BioAssay AID1697 (The Scripps Research Institute Molecular Screening Center, 2009).
Some of the results follow. Unmarked numbers belong to inactive results. Activity calls are given as the source filed them.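 Rule for the calls: active = percent activation above the mean of DMSO-only control wells plus 3 SD of those wells (cut at about 18% in these data); inactive = the rest.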

Molecular target: Neuropeptide Y receptor type 1 (Homo sapiens) (UniProt P25929)
Assay: human Y1 receptor agonism – cell-based, fluorescence, counter-screen for NPY-Y1 potentiator project, confirmation (AID 1697);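 note: cells challenged with isoproterenol plus Ro 20-1724 with no NPY in test wells; Y1 agonism lowers isoproterenol-driven cAMP and reduces probe fluorescence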
Details: HEK293 Y1-CNGC, membrane potential fluorescence, agonist mode; at 3.6 µM; active compounds read high

Sequence of Neuropeptide Y receptor type 1 (Homo sapiens) (P25929 whole entry, looked up): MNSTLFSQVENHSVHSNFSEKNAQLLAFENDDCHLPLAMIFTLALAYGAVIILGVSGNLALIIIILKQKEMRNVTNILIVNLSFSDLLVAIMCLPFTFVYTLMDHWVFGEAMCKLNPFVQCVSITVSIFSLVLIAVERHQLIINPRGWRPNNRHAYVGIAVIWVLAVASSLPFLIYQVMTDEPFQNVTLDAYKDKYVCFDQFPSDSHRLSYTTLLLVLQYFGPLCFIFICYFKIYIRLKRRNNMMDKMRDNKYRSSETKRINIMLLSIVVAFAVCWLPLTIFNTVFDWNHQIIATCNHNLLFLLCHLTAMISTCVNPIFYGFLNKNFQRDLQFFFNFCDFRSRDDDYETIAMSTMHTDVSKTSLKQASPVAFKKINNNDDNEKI

| SMILES | activation |
| --- | --- |
| Cc1nn(Cc2ccccc2Cl)c(Cl)c1C(=O)OC(C(=O)NC(N)=O)C(C)C (configuration not stated) | 30.6% (active) |
| CSC1=NP(=S)(SC)N(C)c2nc3n(c21)CCC3 (configuration not stated) | 9.49% |
